Measurements taken from PubChem BioAssay (NCATS).
Results filed as inconclusive are left out. Activity calls are given as the source filed them. Unless noted, calls come from the whole dose curve; as a rule, active = well fitted curve in the direction sought with a large enough effect; inconclusive = small, poorly fitted or top-dose-only effect, or another doubt; inactive = no such curve, though single readings can be large; an effect the other way counts as inactive or inconclusive.

Experiments:
[1] = Confirmation and Secondary Assay for Modulators of Hemoglobin Beta Chain Splicing at IVS2 654 locus (AID 910);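 note: per-well total GFP intensity by laser scanning cytometry after 2-day treatment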;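 note: potency is the fitted concentration of half-maximal effect; potency of activators that raise GFP signal by restoring correct splicing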
How it was run: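 HeLa cells stably carrying EGFP interrupted by mutant beta-globin IVS2-654 intron (CMV-driven) were treated with compound for 2 days at 37C; corrected splicing was scored as total peak GFP intensity per well (488 nm excitation, 500-520 nm emission).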

[2] = Cell Viability - LYMP2-001 (AID 921); note: series mostly up to about 92 µM; nearly all actives have a fitted effect of over 70% in size
How it was run: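 Human lymphoblastoid cells (Coriell), 2500 per well, were preincubated 5 hr at 37 C, then exposed to compounds in complete medium for 24 hr at 37 C. Cellular ATP was read by CellTiter-Glo luminescence; AC50 from Hill fits of concentration-response data.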

[3] = Confirmation and Secondary Assay for Modulators of Hemoglobin Beta Chain Splicing at IVS2 705 locus (AID 930);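 note: HeLa cells stably expressing the EGFP-705 splicing reporter; GFP fluorescence per well restored by corrected splicing of the IVS2-705 intron in EGFP; series mostly up to about 46 µM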
How it was run: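 Stable HeLa line with EGFP disrupted by mutant beta-globin intron 2 (705). Overnight attachment, then 2 days of compound at 37C, 5% CO2. Signal: peak GFP intensity summed over objects 5-250 µm.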

[4] = target: Pyruvate kinase (Leishmania mexicana) (UniProt Q27686); experiment: qHTS Validation Assay for Inhibitors of Leishmania Mexicana Pyruvate Kinase (AID 945); note: potency is the fitted concentration of half-maximal effect
How it was run: (§1)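 Mutant LmPYK (E451W), 0.2 nM, plus 0.5 mM PEP and 0.1 mM ADP in 50 mM imidazole pH 7.2 containing 0.01% Tween 20 and 0.05% BSA. Incubated 1 h at room temperature; luminescence via PKLight, normalized to DMSO.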

[5] = MultiTox-Fluor Cytotoxicity Assay - LYMP1-001 - Dead Cells (AID 946)
How it was run: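 LYMP1-001 lymphoblastoid cells (2500/well) treated 16 h at 37 C. Dead-cell protease cleavage of bis-AAF-R110 read at Ex/Em 485/520. Normalized to DMSO and 15 uM tetraoctylammonium bromide; AC50 from Hill fits.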

[6] = MultiTox-Fluor Cytotoxicity Assay - LYMP1-001 - Live Cells (AID 947)
[7] = Cell Viability - LYMP1-002 - Assay at 16 hr (AID 948)
How it was run: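 Human lymphoblastoid cells (LYMP1-002), 2500/well, were preincubated 5 hr at 37 C, then exposed to compounds for 16 hr at 37 C in complete medium. Cellular ATP was read by CellTiter-Glo luminescence after 30 min at room temperature; AC50 from Hill fits.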

[8] = target: Pyruvate kinase PKM (Homo sapiens) (UniProt P14618); experiment: qHTS Assay for Activators of Human Muscle Pyruvate Kinase (AID 954; active = well fitted curve in the direction sought with a large enough effect, not every such curve was filed as active)
How it was run: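 Compound pinned into substrate mix (0.5 mM PEP, 0.1 mM ADP), then 0.1 nM PKM2 added; 1 h, RT. Stop/detection luciferase reagent added, luminescence read. Normalized to no-inhibition and no-enzyme or reference-inhibitor controls.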

[9] = MultiTox-Fluor Cytotoxicity Assay - LYMP1-002 - Live Cells (AID 955)
How it was run: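 In this qHTS viability format, lymphoblastoid cells (LYMP1-002, human) received compound for 16 hr at 37 C. Fluorogenic GF-AFC cleavage by viable cells was detected at 405/510 nm after 1 h at room temperature.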

[10] = MultiTox-Fluor Cytotoxicity Assay - LYMP1-002 - Dead Cells (AID 960); note: nearly all actives have a fitted effect of over 60% in size
How it was run: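 Concentration-dependent increases in membrane-leaked protease activity are quantified in LYMP1-002 cells after 16 hr treatment; values are normalized against DMSO and tetraoctylammonium bromide (15 uM) controls and AC50 derived by Hill modeling.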

[11] = MultiTox-Fluor Cytotoxicity Assay - LYMP1-003 - Dead Cells (AID 961); note: nearly all actives have a fitted effect of over 70% in size
How it was run: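 LYMP1-003 human lymphoblastoid cells (2500/well) exposed to compound 16 h at 37 C in complete medium; dead-cell protease read with bis-AAF-R110 fluorescence (Ex/Em 485/520) after 60 min at room temperature. Normalized to DMSO and 15 uM tetraoctylammonium bromide; AC50 from Hill fit.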

[12] = qHTS Assay for Identification of Small Molecule Agonists for Thrombopoietin (TPO) Signaling Pathway (AID 917); note: potency is the fitted concentration of half-maximal effect
How it was run: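 First, Ba/F3 cells with human TPO receptor were held overnight without IL-3. Next, compounds and TPO (26 pM final) were added. After 24 hrs at 37 C, luciferase detection reagent was added and luminescence measured following 10 min at room temperature.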

[13] = target: Pyruvate kinase PKM (Homo sapiens) (UniProt P14618); experiment: qHTS Assay for Inhibitors of Human Muscle Pyruvate Kinase (AID 958); details: purified human PKM enzyme activity
How it was run: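 Screening used highly purified human pyruvate kinase M2 under submaximal activity, with PEP at its Km and ADP below Km. After an hour at room temperature, ATP was read by luciferase luminescence.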

[14] = target: Pyruvate kinase (Leishmania mexicana) (UniProt Q27686); experiment: qHTS Validation Assay for Activators of Leishmania Mexicana Pyruvate Kinase (AID 959)
How it was run: as §1

[15] = target: Muscarinic acetylcholine receptor M1 (Rattus norvegicus) (UniProt P08482); experiment: qHTS Assay for Antagonists of Acetylcholine Muscarinic M1 Receptor: Kinetic Measurement of Intracellular Calcium Response (AID 943); note: nearly all actives have a fitted effect of over 75% in size; note: potency is the fitted concentration of half-maximal effect
How it was run: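 Quantitative HTS in CHO-M1 (rat receptor) cells: 10 min compound exposure ahead of 100 nM carbachol, Fluo-4 fluorescence followed 4 min, value expressed as peak-to-basal ratio.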

[16] = target: Muscarinic acetylcholine receptor M1 (Rattus norvegicus) (UniProt P08482); experiment: qHTS Assay for Antagonists of Acetylcholine Muscarinic M1 Receptor: Measurement of IP-One Response (AID 944); note: nearly all actives have a fitted effect of over 75% in size; note: potency is the fitted concentration of half-maximal effect
How it was run: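 Antagonism was measured as loss of carbachol-driven (EC80) IP1 accumulation in CHO cells carrying rat M1, using a homogeneous IP-One TR-FRET kit read at 620 and 665 nm.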

[17] = qHTS Assay for Identification of Small Molecule Antagonists for Thrombopoietin (TPO) Signaling Pathway (AID 918); details: TPO-dependent cell signaling reporter, antagonist mode; note: potency is the fitted concentration of half-maximal effect; nearly all actives have a fitted effect of over 60% in size
How it was run: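 Antagonist mode at EC50 TPO (26 pM) in IL-3-free medium; murine Ba/F3 cells with human TPO receptor and GPIIb-promoter luciferase, 24 hrs at 37 C before luminescent detection.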

Measured: Potency

Sequence of Pyruvate kinase PKM (Homo sapiens) (P14618 whole entry, looked up): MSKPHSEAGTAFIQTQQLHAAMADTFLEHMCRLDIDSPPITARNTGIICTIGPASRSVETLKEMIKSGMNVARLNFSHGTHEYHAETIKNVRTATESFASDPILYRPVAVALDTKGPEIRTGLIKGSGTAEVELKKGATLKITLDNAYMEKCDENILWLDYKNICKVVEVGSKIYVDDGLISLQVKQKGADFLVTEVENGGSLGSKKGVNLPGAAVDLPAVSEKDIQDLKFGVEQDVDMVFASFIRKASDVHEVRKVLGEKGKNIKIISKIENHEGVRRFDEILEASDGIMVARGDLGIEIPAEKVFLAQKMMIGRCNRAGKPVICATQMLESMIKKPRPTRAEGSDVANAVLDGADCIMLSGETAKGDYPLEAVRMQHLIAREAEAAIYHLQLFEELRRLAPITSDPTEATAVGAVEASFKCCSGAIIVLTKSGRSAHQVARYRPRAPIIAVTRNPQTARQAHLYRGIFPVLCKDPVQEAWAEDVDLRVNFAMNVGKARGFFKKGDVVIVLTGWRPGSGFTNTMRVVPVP
Sequence of Pyruvate kinase (Leishmania mexicana) (Q27686 2-499 E452W): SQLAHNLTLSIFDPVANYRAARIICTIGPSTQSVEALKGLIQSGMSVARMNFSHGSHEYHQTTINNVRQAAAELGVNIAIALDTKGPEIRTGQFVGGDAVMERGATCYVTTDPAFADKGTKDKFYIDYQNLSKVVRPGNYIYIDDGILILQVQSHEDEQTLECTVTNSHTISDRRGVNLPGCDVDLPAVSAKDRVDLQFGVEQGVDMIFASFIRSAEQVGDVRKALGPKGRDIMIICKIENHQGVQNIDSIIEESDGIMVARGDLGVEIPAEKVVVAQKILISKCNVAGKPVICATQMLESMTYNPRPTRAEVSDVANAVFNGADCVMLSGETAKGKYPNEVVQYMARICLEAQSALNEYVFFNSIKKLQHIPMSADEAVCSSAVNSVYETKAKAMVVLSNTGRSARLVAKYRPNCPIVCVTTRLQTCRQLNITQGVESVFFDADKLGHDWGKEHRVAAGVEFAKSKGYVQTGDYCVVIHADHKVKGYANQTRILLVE
Sequence of Muscarinic acetylcholine receptor M1 (Rattus norvegicus) (P08482 whole entry, looked up): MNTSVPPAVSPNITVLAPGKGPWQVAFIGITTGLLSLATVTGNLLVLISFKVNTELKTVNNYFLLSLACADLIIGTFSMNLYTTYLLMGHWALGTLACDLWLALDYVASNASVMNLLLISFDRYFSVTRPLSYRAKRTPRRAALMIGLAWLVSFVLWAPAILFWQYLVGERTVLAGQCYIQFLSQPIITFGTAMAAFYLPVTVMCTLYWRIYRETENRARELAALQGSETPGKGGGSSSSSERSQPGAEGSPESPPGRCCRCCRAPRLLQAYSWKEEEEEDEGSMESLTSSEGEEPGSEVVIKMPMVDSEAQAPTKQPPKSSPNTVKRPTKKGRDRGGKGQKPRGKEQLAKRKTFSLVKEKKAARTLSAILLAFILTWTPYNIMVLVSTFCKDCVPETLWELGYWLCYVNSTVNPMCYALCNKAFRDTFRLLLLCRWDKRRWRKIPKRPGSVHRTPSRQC

CC(=O)OCC(CCn1cnc2cnc(N)nc21)COC(C)=O
inactive: [1]

Nc1c2c(nc3ccccc13)CCCC2
not listed: [12] | [13] | [14] | [15] | [16] | [17]
inactive: all other assays above

CC1COc2c(N3CCN(C)CC3)c(F)cc3c(=O)c(C(=O)O)cn1c23 (stereo not given)
inactive: [1]

NC(CO)C(=O)NNCc1ccc(O)c(O)c1O (stereo not given)
inactive: [1] | [3]

NCCCCCC(=O)O
inactive: [1] | [3] | [4] | [8]

COc1ccccc1OCCNCC(O)COc1cccc2[nH]c3ccccc3c12 (stereo not given)
inactive: [1]

CCCNCC(O)COc1ccccc1C(=O)CCc1ccccc1 (stereo not given)
inactive: [1] | [3]

O=C(Nc1ccc([N+](=O)[O-])cc1Cl)c1cc(Cl)ccc1O
inactive: [1] | [3] | [8] | [14]
active: [12] 0.1 µM | [4] 2.51 µM | [13] 3.16 µM

Nc1ccn([C@H]2CC[C@@H](CO)O2)c(=O)n1
not listed: [3] | [12] | [13] | [14] | [17]
inactive: all other assays above

O=C(c1ccc(F)cc1)C1CCN(CCn2c(=O)[nH]c3ccccc3c2=O)CC1
inactive: [1] | [3] | [16] | [4] | [8]

CC12CC3CC(C)(C1)CC(N)(C3)C2
inactive: [1]

CC(C)C(=O)Nc1ccc([N+](=O)[O-])c(C(F)(F)F)c1
inactive: [1] | [2] | [4] | [5] | [6] | [7] | [8] | [9] | [11]

COc1ccccc1OCC(O)CN1CCN(CC(=O)Nc2c(C)cccc2C)CC1 (stereo not given)
inactive: [1] | [3]

CC(C)NCC(O)c1ccc(O)c(O)c1 (stereo not given)
inactive: [1] | [2] | [3] | [5] | [6] | [7] | [9] | [10] | [11]

CN1CCC(=C2c3ccccc3CC(=O)c3sccc32)CC1
inactive: [1] | [3] | [4] | [8]

NS(=O)(=O)c1cc2c(cc1Cl)NCNS2(=O)=O
not listed: [10] | [12] | [13] | [14] | [15] | [16] | [17]
inactive: all other assays above

NC12CC3CC(CC(C3)C1)C2
inactive: [1] | [12] | [8]

CN(C)C(=N)N=C(N)N
inactive: [1]

CN1CCN2c3ccccc3Cc3ccccc3C2C1 (stereo not given)
inactive: [1] | [3]

NCCc1cnc[nH]1
inactive: [1] | [15] | [16] | [4] | [8]

CCC1(C)CC(=O)NC1=O (stereo not given)
inactive: [1] | [3]

CC(COc1ccccc1)N(CCCl)Cc1ccccc1 (stereo not given)
inactive: [1] | [3] | [5] | [6] | [7] | [9] | [10] | [11]

CC(C(=O)O)c1cccc(C(=O)c2ccccc2)c1 (stereo not given)
inactive: [1]

COc1cc2nc(N(C)CCCNC(=O)C3CCCO3)nc(N)c2cc1OC (stereo not given)
inactive: [1] | [3]

CC[C@@]1(O)C(=O)OCc2c1cc1n(c2=O)Cc2cc3c(CN(C)C)c(O)ccc3nc2-1
inactive: [3]
active: [1] 12.6 µM

Clc1ccc(C(c2ccccc2Cl)C(Cl)Cl)cc1 (stereo not given)
not listed: [3] | [12] | [13] | [14] | [15] | [16] | [17]
inactive: all other assays above

CN(C)CCC=C1c2ccccc2C=Cc2ccccc21
inactive: [1] | [3] | [4] | [8]
active: [15] 0.0316 µM | [16] 0.112 µM

Cc1ccc(-c2cc(C(F)(F)F)nn2-c2ccc(S(N)(=O)=O)cc2)cc1
inactive: [1] | [2] | [3] | [5] | [7] | [9] | [11]

NCCS(=O)(=O)O
inactive: [12]

O=C(c1ccc(OCCN2CCCCC2)cc1)c1c(-c2ccc(O)cc2)sc2cc(O)ccc12
active: [17] 15.8 µM

Fc1ccc([C@@H]2CCNC[C@H]2COc2ccc3c(c2)OCO3)cc1
active: [17] 12.6 µM

Cn1ccc2cc3c(cc21)CCN3C(=O)Nc1cccnc1
active: [13] 6.31 µM
inactive: [14]
